# Pf Dd2 inh = blocks in vitro growth of P. falciparum Dd2; 4.3% of 120,000 active; P. falciparum Dd2 growth, SYBR Green, 72 h; AID 1347417; Potency, µM (doses to about 28.9 µM), without a hit: at the highest dose activity, negative = inhibition, usual class: inhibitors; active = well fitted inhibition curve with a large enough effect;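 note: plate controls were DMSO vehicle for no effect and reference drug for full effect; nearly all actives have a fitted effect of over 65% in size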
#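 Readout: SYBR Green fluorescence, 485 nm excitation, 535 nm emission, after ~16 h lysis at 37C. Before that, Dd2-infected red cells (2.5% hematocrit) grew 72 h with compound, 29 uM top final concentration.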
# * = called active by the depositor; i = inactive; [ ] = remark or other dose. Shown is part of a subset that was picked to be rich in hits. Potency is the fitted concentration of half-maximal effect.
SMILES,Pf Dd2 inh
COc1ccccc1C(=O)N1CCC(Cc2n[nH]c(C)n2)CC1,11%
CNC(=O)CCn1ncc2cc(OCc3ccccc3-c3ccc(OC)cc3C)ccc21,5.6µM*
O=C(c1ccc(C(F)(F)F)cc1)N1CCN(c2nc3ncccc3o2)CC1,0%
COc1ccc2nc3n(c2c1)[C@@H](CNC(=O)c1ccccc1)COC3,i
CCCN(Cc1ccncc1)C(=O)c1cnc(-c2ccccn2)[nH]c1=O,13µM*
CC(C)C1=NOC2(CCN([S+](=O)([O-])c3cccc(C(F)(F)F)c3)C2)C1 (configuration not stated),-6%
Cc1cccc(CCNC(=O)CN(c2ccc(C(C)C)cc2)S(=O)(=O)c2c(C)nn(C)c2C)c1,10µM*
COc1ccc(CN2CC[C@@](C)(O)[C@H](N3CCCC3)C2)cc1,21%[5.79 µM]
CC(C)(C)n1cc(-c2cc(C(=O)N3C[C@H]4CC[C@H]3C4)c3ccccc3n2)cn1,-23%
CCC1c2nccn2CCCN1C(=O)C1CCOCC1 (configuration not stated),-4%
COC[C@@H]1CN(C(=O)c2ccco2)C[C@H]1c1nc(C2CC2)no1,0%
Cn1nccc1C(=O)N1CCCCCCNC(=O)[C@@H]2CCCC[C@@H]21,4%
CCCS(=O)(=O)N1CCC2(CC1)CC(N1CCN(C(C)=O)CC1)CCO2 (configuration not stated),14%
O=C1CCC(=O)N1CC(=O)N1CCCCCC1c1nnc(-c2ccccc2)o1 (configuration not stated),1%
COc1ccc(Nc2ncc(C(=O)Nc3cccc(Cl)c3)c3ccccc23)cc1,i
COc1ccc(-c2noc(-c3ccc(N4CCCOCC4)nc3)n2)cc1,i
CCOc1ccc(C(=O)NC2CCCN(c3cc(-c4ccc(OC)cc4)[nH]n3)C2)cc1 (configuration not stated),i
O=C(O)CCC(=O)N1Cc2[nH]cnc2C[C@H]1C(=O)NC1CCCCC1,8%[44.1 µM]
Cc1cc(CN2CCC3(C2)C(=O)N(Cc2ccccc2)c2ccccc23)no1 (configuration not stated),-23%
CCn1cc(-c2ccc(C)cc2)cc1C(=O)O,3%
Cc1cc(Cl)ccc1S(=O)(=O)N1CCC(Oc2ccc(C(N)=O)cn2)CC1,-63%
Cc1cnc(CCNC(=O)NC(C)(C)C)n1Cc1ccccc1,4µM*
O=C1NC2(CN(Cc3cncs3)C2)Oc2ccccc21,-3%[44.1 µM]
CCN1c2cc(C(=O)N3CCCCC3)ccc2C(=O)N2CCCCCC21 (configuration not stated),i
COc1ccccc1-c1noc(-c2ccc(N3CCN(c4ccccc4)CC3)c([N+](=O)[O-])c2)n1,10µM*
SMILES,Pf Dd2 inh
CCOc1ccc(NC(=O)N(Cc2c[nH]c3ccccc23)C2CCCCC2)cc1,-30%
Cc1ccc(C(=O)Nc2cccn3nc(C4CCC4)nc23)cc1C,i
CCOc1ccc(C(=O)NCCn2cc(SCC(=O)Nc3ccccc3)c3ccccc32)cc1,4.5µM*
CC(=O)N(C1CCOCC1)C1CCN(S(=O)(=O)c2ccccc2)CC1,-13%
CC(C)NC(=O)NC[C@H]1O[C@@H](CC(=O)N2CCN(c3ccc(F)cc3)CC2)[C@H](O)[C@@H]1O,-8%
Cc1occc1C(=O)N1CC(F)(F)C[C@H]1c1nnc(C2CC2)o1,8%
COCCN1C(=O)c2cccn2CC1CNC(=O)Cc1cccc(OC)c1 (configuration not stated),-11%
CCCCC1CCC(C(=O)N2CC(=O)Nc3ccc(Br)cc3C2c2ccc(F)cc2)CC1 (configuration not stated),10µM*
Cc1ccc(Nc2c3c(nc4ccccc24)CCC3)cc1F,i
Cc1cn2nc(-c3nc(C4CCCN(C(=O)Cc5cccc(F)c5)C4)no3)cc2c(=O)[nH]1 (configuration not stated),4µM*
O=C(NC1CCCC1)c1ccc2c(c1)N(Cc1c(F)cccc1Cl)C(=O)c1ccccc1S2,-19%
COc1cccc(NC(=O)c2ccc3c(c2)CCN3S(C)(=O)=O)c1,21%
N#Cc1ccc(C(=O)N2CCCC(n3cc(-c4nc(-c5ccccc5)no4)nn3)C2)cc1 (configuration not stated),4.5µM*
CN(C(=O)Cn1cccc1-c1nc(-c2ccc(F)cc2)no1)c1ccccc1,-3%
COc1ccccc1N1CCCc2ncc(C(=O)Nc3cccc(F)c3)cc21,-30%[44.1 µM]
CCc1cccc(NC(=O)Cn2c(N3CCOCC3)nc(COC)cc2=O)c1,i
COc1ccc(F)cc1C(=O)NCc1c(C)ncc2c1CCNC2,-16%
CN1[C@@H](CCC(=O)NCc2cccs2)CNC(=O)[C@@H]2[C@H]1CCN2CC1CC1,-4%[44.1 µM]
CC1=C[C@@H](CNC(=O)c2cccnc2)[C@H](C(C)C)C[C@H]1CC(=O)NCc1ccccn1,-12%[44.1 µM]

# Bioassay records as filed in PubChem BioAssay.
